The text below walks through data of PubChem BioAssay (EPA / NIEHS).

In general, AC50 refers to the midpoint of the concentration-response curve, whichever way the signal moves.

Calls of active or inactive are those of the source. Rule for the calls: active = hit-call score of the fitted dose curve at least 0.9, where 1 is the maximum; inactive = score below 0.9.

This experiment can be described thus: ATG_RORE_CIS: Attagene CIS-FACTORIAL HepG2 Assay for human RAR-related Orphan Receptor Element (RORE) (AID 2282959). Particulars: HepG2 Attagene cis-factorial RORE reporter, mRNA; actives raise or lower the signal. As to the method:
ATG_CIS is a cell-based, multiplexed-readout assay that uses HepG2, a human liver cell line, with measurements taken at 24 hours after chemical dosing in a 24-well plate.ATG_RORE_CIS is one of 52 assay component(s) measured or calculated from the ATG_CIS assay. It is designed to make measurements of mRNA induction, a form of inducible reporter, as detected with fluorescence intensity signals by Reverse transcription polymerase chain reaction (RT-PCR) and Capillary electrophoresis technology.Data from the assay component ATG_RORE_CIS was analyzed into 1 assay endpoint. This assay endpoint, ATG_RORE_CIS, was analyzed with bidirectional fitting relative to DMSO as the negative control and baseline of activity. Using a type of inducible reporter, measures of mRNA for gain or loss-of-signal activity can be used to understand the reporter gene at the transcription factor-level as they relate to the gene RORA and RORB and RORC. Furthermore, this assay endpoint can be referred to as a primary readout, because this assay has produced multiple assay endpoints where this one serves a reporter gene function. To generalize the intended target to other relatable targets, this assay endpoint is annotated to the nuclear receptor intended target family, where the subfamily is orphan.
Human liver HepG2 cells are transiently transfected with multiple reporter transcription units (MRTUs) in 6-well plates using FuGene 6 reagent (Roche; 3 ml FuGene/1 mg DNA). The MRTU constructs are regulated by a cis-regulating element (promoter). […] A major difference between the CIS and TRANS system is that in CIS activities of endogenous TFs are measured, whereas the TRANS assay evaluates changes in activities of exogenous, chimeric NR-Gal4 proteins. […] At the end of 24 hour incubation, total RNA was isolated using TriZol reagent (Invitrogen). The isolated RNA is then reverse-transcribed using oligo(dT) primer and Mo-MLV reverse transcriptase (Invitrogen) with DNAse I (Ambion) treatment for 30 min. The one-tenth of the produced cDNA was amplified by PCR using Taq DNA polymerase (Invitrogen) and two reporter sequence-specific primers. The PCR products were fluorescently labeled by primer extension with 6-arboxyfluorescein (6-FAM) 5'-labeled reporter sequence-specific primer (2 min at 95 C, 20 s at 68 C and 10 min at 72 C) and these products were digested with 5U of HpaI (New England Biolabs) for 2h at 37 C. The fragments were purified using Qiaquick PCR columns (Qiagen), analyzed on an ABI 3130xL genetic analyzer (Applied Biosystems) with peak positions identified by using a set of X-rhodamine (ROX)-labeled MapMarker1000 molecular weight standards (BioVentures). The raw capillary electrophoresis data was processed using Attagraph software (Attagene).
As for `O=Nc1ccc(Nc2ccccc2)cc1`, the call was inactive.

`COc1c(Cl)c(Cl)c(Cl)c(Cl)c1Cl`: the outcome was inactive.

Turning to `NCCNCCN`, the outcome was inactive.

`O=C[C@H](O)[C@H](O)[C@H](O)CO`: the compound was called inactive.

As to `NCCOCCO`, the compound was classed as inactive.

Take `CC(=O)O[C@]1(C(C)=O)CC[C@H]2[C@@H]3C[C@H](C)C4=CC(=O)CC[C@]4(C)[C@H]3CC[C@@]21C`: the half-maximal activity concentration (AC50) was 11.2 µM (active).

`CCCCNC(=O)NS(=O)(=O)c1ccc(C)cc1`: the compound was called inactive.

For `C=CC(=O)OCCn1c(=O)n(CCOC(=O)C=C)c(=O)n(CCOC(=O)C=C)c1=O`, the call was inactive.

On to `CN(C)CCCN`, for which the compound was classed as inactive.

On to `CC(=O)C(=O)O`, for which the compound was classed as inactive.

With `CCc1c(C)cc(N)c(CC)c1N`, the compound was called inactive.

For `CCCCC(CC)COCCC#N` (stereo not given), the result was inactive.

`O=Cc1ccc(F)cc1`: the compound was classed as inactive.

On to `C/C=C(\C)C(=O)OCc1ccccc1`, for which the call was inactive.

For the compound `C=C(C)C1CCC(C)CC1O` (stereo not given), the result was inactive.

For the compound `COc1ccc(OC)c(OC)c1`, the compound was classed as inactive.

`CC(=O)Nc1ccc(C)cc1C`: the result was inactive.

Consider `CC(=O)OCC=Cc1ccccc1`, for which the compound was called inactive.

For `CCCCCCCCCCCCN`, the compound was classed as inactive.

`CNCCO`: the result was inactive.

As for `CCCCCCCCCCCCCC(=O)O`, the call was inactive.

For the compound `Nc1cc(Cl)c(O)c(Cl)c1`, the concentration at half-maximal activity (AC50) was 60.2 µM (active).

As for `COC(=O)Cc1cccc2ccccc12`, the compound was classed as inactive.

As to `Cc1ccc(Nc2ccc(O)c3c2C(=O)c2ccccc2C3=O)cc1`, the outcome was inactive.

Regarding `COC(C)CCO` (stereo not given), the result was inactive.

In the case of `CC(C=O)Cc1ccc(C(C)C)cc1` (stereo not given), the outcome was inactive.

Regarding `CC(C)=CCC[C@](C)(O)[C@@H]1CC=C(C)CC1`, the compound was called inactive.

For the compound `O=C(O)c1cccc([N+](=O)[O-])c1`, the compound was classed as inactive.

Turning to `CCc1ccc(C=O)cc1`, the result was inactive.

Regarding `COC(=O)C1=C(C)NC(C)=C(C(=O)OCCN(C)Cc2ccccc2)C1c1cccc([N+](=O)[O-])c1` (stereo not given), the compound was classed as inactive.

Regarding `OCc1cccnc1`, the result was inactive.

As to `O=C1c2ccccc2C(=O)N1SC1CCCCC1`, the compound was called inactive.

For the compound `Cc1ccc(C=O)s1`, the call was inactive.

As to `Clc1cccc(Cl)n1`, the call was inactive.

As to `N#Cc1ccc(CC(=NNC(=O)Nc2ccc(OC(F)(F)F)cc2)c2cccc(C(F)(F)F)c2)cc1`, the call was inactive.

`CCOC(=S)SSC(=S)OCC`: the compound was called inactive.

Consider `CC(C)=CCCC(C)=CCCC(C)=CCO`, for which the result was inactive.

As to `CCCCCCOC(=O)CC`, the call was inactive.

As to `Cc1ccc(C(=O)c2cc(O)c(O)c([N+](=O)[O-])c2)cc1`, the result was inactive.

Regarding `OCC(CO)(CO)COCC(CO)(CO)CO`, the call was inactive.
